In all, about 310,000 compounds went through this assay and about 14,000 (4.5%) showed an effect of 50% or more. Effects have a minus sign here. Many of the other results were omitted from the sample, so strong results are more common in it than they were.
Molecular target: human ether-à-go-go-related gene (hERG) potassium channel (human, UniProt Q12809)
Test: primary screen, population patch clamp on CHO cells stably expressing hERG; higher = less effect of the substance
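Further: peak tail current of the secondary pulse compared with the same well before compound.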

Chain of human ether-à-go-go-related gene (hERG) potassium channel (Q12809 whole entry, looked up): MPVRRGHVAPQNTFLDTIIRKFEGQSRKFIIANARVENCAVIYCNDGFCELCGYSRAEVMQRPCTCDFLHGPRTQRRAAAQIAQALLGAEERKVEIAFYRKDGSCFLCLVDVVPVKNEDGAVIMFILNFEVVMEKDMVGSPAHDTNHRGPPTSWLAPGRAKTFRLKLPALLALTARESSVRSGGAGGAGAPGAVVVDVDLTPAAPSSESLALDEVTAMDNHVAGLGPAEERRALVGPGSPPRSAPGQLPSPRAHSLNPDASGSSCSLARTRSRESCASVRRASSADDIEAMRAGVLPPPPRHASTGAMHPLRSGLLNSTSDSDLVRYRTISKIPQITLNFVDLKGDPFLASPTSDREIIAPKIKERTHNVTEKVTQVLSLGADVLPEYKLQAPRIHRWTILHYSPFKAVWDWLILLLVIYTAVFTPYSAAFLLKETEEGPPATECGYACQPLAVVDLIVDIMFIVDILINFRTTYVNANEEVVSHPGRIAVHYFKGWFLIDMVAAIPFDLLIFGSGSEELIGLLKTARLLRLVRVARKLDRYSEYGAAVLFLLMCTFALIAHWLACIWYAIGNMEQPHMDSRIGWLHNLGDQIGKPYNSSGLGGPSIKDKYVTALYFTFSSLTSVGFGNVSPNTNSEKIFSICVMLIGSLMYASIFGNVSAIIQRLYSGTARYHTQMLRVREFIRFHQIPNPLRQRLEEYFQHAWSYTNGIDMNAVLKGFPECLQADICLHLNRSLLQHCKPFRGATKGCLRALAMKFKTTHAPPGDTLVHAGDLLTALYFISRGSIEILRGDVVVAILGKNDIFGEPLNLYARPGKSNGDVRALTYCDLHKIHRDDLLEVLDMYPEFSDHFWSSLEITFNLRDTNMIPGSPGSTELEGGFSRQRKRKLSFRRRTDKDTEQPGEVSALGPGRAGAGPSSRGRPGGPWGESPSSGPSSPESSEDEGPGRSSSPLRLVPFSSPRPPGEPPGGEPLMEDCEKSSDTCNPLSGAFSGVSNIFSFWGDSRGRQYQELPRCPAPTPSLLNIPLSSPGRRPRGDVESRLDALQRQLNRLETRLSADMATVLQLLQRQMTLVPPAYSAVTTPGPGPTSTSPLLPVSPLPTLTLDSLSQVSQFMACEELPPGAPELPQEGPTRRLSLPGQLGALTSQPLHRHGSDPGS

SMILES | hERG current change (%, negative = inhibition) at 10uM [%]
CCN(c1ccc(OC)cc1)S(=O)(=O)c1nnc(NC(=O)c2ccccc2Cl)s1 | 15.5
CN1C2CCC1CC(OC(=O)c1c[nH]c3ccccc13)C2.Cl (centres unmarked) | -40.2
CC(C)CCn1cnc2c(cnn2-c2ccc(F)cc2)c1=O | -3.95
CCN(CC)CCCNC(=O)c1cc2c(=O)n(CC)c3ccccc3c2s1 | -14.9
O=C(Cn1cnc2ccccc21)OCC(=O)N1CCCc2ccccc21 | 8.8
COc1cc2c(cc1OC)CN(C(=S)Nc1ccc(OC(F)F)cc1)CC2 | -38.8
O=C(OC(C(=O)Nc1ccc([N+](=O)[O-])cc1Br)c1ccccc1)c1ccccc1 (centres unmarked) | 5.91
Cc1cc(C)nc(N(C#N)Cc2ccc(Br)cc2)n1 | 4.33
COC(=O)c1ccc(C23CC4(C2)[C@H](CN(C)[C@@H]4c2ccccc2)C3c2ccc(Cl)nc2)cc1 (some centres unmarked) | -28
CC1(c2ccccc2)NC(=O)N(CC(=O)N2CCN(S(=O)(=O)c3cccc([N+](=O)[O-])c3)CC2)C1=O (centres unmarked) | 5.57
O=c1[nH]c(=S)n(C2CC2)c(O)c1C=Nc1cccc(C(F)(F)F)c1 | 12.8
COc1cc(OC)cc(C(=O)NNC(=O)Cc2ccc(OC)c(S(=O)(=O)N3CCOCC3)c2)c1 | -1.89
CCc1nc(NCCCN2CCOCC2)c2oc3ccccc3c2n1 | -26.6
O=C(c1ccccc1)N1CCN(c2ccc([N+](=O)[O-])c(NCC3CCCO3)c2)CC1 (centres unmarked) | -76.9
NC(=O)CCN(C1CCCCC1)S(=O)(=O)c1cccc2nsnc12 | 10.5
COc1ccccc1N1CCN(C(=O)CCCC2=NS(=O)(=O)c3ccccc3N2)CC1 | 2.62
C/C(=N\Nc1ccc(C)c(Cl)c1)c1ccncc1 | 24.8
Clc1ccc(OCCN2CCN(c3ncnc4sccc34)CC2)cc1 | -81.2
Cc1c(N/C=C/C(=O)C(F)(F)F)c(=O)n(-c2ccccc2)n1C | 20.2
COc1ccc(C(CNC(=O)C(CC(C)C)NS(=O)(=O)c2ccc(C)cc2)N2CCOCC2)cc1 (centres unmarked) | -3.25
Nc1nnc(/C=C/c2ccccc2Cl)s1 | 12.1
O=C(COC(=O)c1ccc(Cl)c(S(=O)(=O)N2CCCCC2)c1)NCC1CCCO1 (centres unmarked) | -14.1
CCn1ccnc1CNCc1cn(-c2cc(C)ccc2C)nc1-c1ccccc1 | -69.3

SMILES | hERG current change (%, negative = inhibition) at 10uM [%]
Cn1c(SCCS(=O)(=O)c2ccc(Cl)cc2)nnc1-c1ccccc1 | -19.3
Cc1ncc([N+](=O)[O-])n1CC(=O)NCc1ccccc1 | 16
Cc1ccc(-c2cc(C(=O)N/N=C/C=C/c3ccccc3)n[nH]2)o1 | -7.76
Cc1ccc(C(=O)N2CCN(c3cc4c(cc3[N+](=O)[O-])n(C)c(=O)n4C)CC2)cc1 | -66.6
COc1cccc(OC)c1OCC(O)CN1CCN(c2ccccc2F)CC1.Cl (centres unmarked) | -12.2
CC1(C)Oc2ccc3ccc(=O)oc3c2C(/C=N/O)=C1Cl | 14.7
Clc1ccc(C[n+]2cc(-c3ccc(Cl)cc3)n3c2CCC3)cc1.[Cl-] | -61.9
COc1ccc(CCNC(=O)C2CC(c3cccc([N+](=O)[O-])c3)=NO2)cc1 (centres unmarked) | -21.8
COc1cc(CN2CCC(C(=O)N3CCN(c4ccccc4F)CC3)CC2)cc(OC)c1OC.O=C(O)C(=O)O | -22.6
O=C(/C=C/c1ccc([N+](=O)[O-])s1)N1CCCC1 | -52.9
Cc1cccc(C(=O)NCCN2CCCC2)c1.Cl | -0.337
C=CCNC(=O)c1c(Cl)cnn1-c1ccc(C)cc1 | -4.22
O=C(Cc1ccccc1)N/N=C/c1ccc(S(=O)(=O)[O-])o1 | 26.2
Nc1nc(CN2CCN(Cc3ccccc3)CC2)nc(N2CCCc3ccccc32)n1 | -56.5
CCNC(=S)Nc1ccc(Cl)cc1Cl | -14
CCOC(=O)N1CCN(C(=O)c2cc(-c3ccncc3)nc3ccccc23)CC1 | -48.4
COc1ccc(CCC(=O)Nc2cccc(Cl)c2)cc1 | -1.25
COc1ccccc1N(C(=O)c1csnn1)C(C(=O)NC1CCCC1)c1ccccc1 (centres unmarked) | -1.69
Cc1ccc(C)c(-c2cc(C(=O)NN3CCOCC3)c3ccccc3n2)c1 | -17.1
Cc1cccc(C(=O)C2CCOC(C)(C)C2)c1 (centres unmarked) | 13
COc1ccc(N2CCN(C(=O)CN3CCN(C(c4ccccc4)c4ccccc4)CC3)CC2)cc1.Cl | -46
C/C(CC(=O)Nc1cccc2c1CCCC2)=N\NC(=O)c1cccc2ccccc12 | -7.31
Cc1cc(Cl)ccc1NC(=O)Cn1cncn1 | 14.3

SMILES | hERG current change (%, negative = inhibition) at 10uM [%]
CCN(CC)c1cc(-c2ccccc2)ncn1.Cl | -16.5
COc1ccc(NS(=O)(=O)c2cccc(C(=O)NCc3ccco3)c2)cc1 | -15.8
COc1ccc(S(=O)(=O)N2CCOCC2)cc1NC(=O)CSc1ccc(F)cc1 | -42.6
CCN(CC)CCn1c(NS(=O)(=O)c2ccc(C)cc2)nc2ccccc21 | -51
O=C(Nc1c2c(nc3ccccc13)CCCC2)c1ccccc1Br | 4.09
O=C(CN1CCN(c2ccccn2)CC1)Nc1ccc(Cl)c(C(F)(F)F)c1 | -7.97
COc1ccccc1CC(=O)Nc1cccc(F)c1 | 12.2
Cc1ccc(C)c(NS(=O)(=O)c2ccc(NC(=O)CSc3ccc(Cl)cc3)cc2)c1 | 17.8
O=C(COc1ccc(Br)cc1)NNC(=O)c1ccc(-n2cncn2)c([N+](=O)[O-])c1 | -61
CCOC(=O)C(=O)N1CCN(c2cc3c(cc2[N+](=O)[O-])n(C)c(=O)n3C)CC1 | -24.2
Oc1ccccc1-c1nc(NCc2ccco2)c2ccccc2n1 | 1.8
COc1ccc(CCCc2nnc(SCC(=O)Nc3cc(C)ccc3C)o2)cc1 | 0.676
Cc1ccc2nc3c(cc(C(=O)NC4CCCCC4)c(=N)n3C3CCCCC3)c(=O)n2c1 | -74.7
COc1ccccc1/C=C(\C#N)C(=O)c1cccn1C | 5.95
c1ccc2c(c1)CCCC2NC1=NCCC1 (centres unmarked) | -2.53
COc1ccc(C(=O)ON=C2CCN(c3ccc([N+](=O)[O-])cc3)CC2)cc1 | -68.5
CC(=O)N1CCOc2cc(S(=O)(=O)NCc3ccc(F)cc3)c(C)cc21 | -16.6
Cc1sc[n+](CC(=O)c2ccc(Br)cc2)c1C.[Br-] | -12.7
Cc1cccc(OCC(=O)Nc2ccc3c(c2)nc(CCN2CCN(c4ccccn4)CC2)n3C)c1 | -79.5
CCOc1ccccc1N1CCN(c2nc(N)c(C#N)c(CC#N)c2C#N)CC1 | -37.2
CC(C)(CN1CCCC1)NS(=O)(=O)c1ccc(Cl)cc1 | 29.6
Cc1cc(NC(=O)COC(=O)[C@@H](NS(=O)(=O)c2ccccc2)C(C)C)no1 | -7.67
CN1CCCN(c2ccc([N+](=O)[O-])cc2)CC1 | -66

SMILES | hERG current change (%, negative = inhibition) at 10uM [%]
O=c1[nH]c(=O)n(CCc2ccc(F)cc2)c(O)c1C=NCCCn1ccnc1 | -3.22
Cc1ccc(S(=O)(=O)N(C)C)cc1NC(=O)COC(=O)CC1CCCC1 | -74.2
CCN(CC)CCn1c2c(c(SCC(=O)Nc3ccc(C(C)C)cc3)nc1=O)CCC2 | -56.9
C#Cc1ccc([C@@H]2C=C(C(=O)NC3CC3)O[C@H](OCc3ccc(CO)cc3)C2)cc1 | -3.96
COc1ccc(/C=N/NC(=O)C(C)n2nnc3ccccc32)cc1OC (centres unmarked) | 2.4
O=C(Nc1ccc(Cl)cc1)Nc1cc(S(=O)(=O)N2CCOCC2)ccc1N1CCCC1 | -54.5
COc1ccc(CNC(=O)C(c2ccco2)N(Cc2cccs2)C(=O)Cc2cccs2)cc1 (centres unmarked) | 10.6
O=C(N/C(=C\c1ccccc1)C(=O)N1CCOCC1)c1ccc(Br)o1 | 3.18
C=CCn1c(SCC(=O)CC(=O)OCC)nc2cc(C(=O)N3CCC(C(N)=O)CC3)ccc2c1=O | 13.7
COc1ccc(CCN2CC(C(=O)N(C)Cc3ccc(C)o3)CCC2=O)cc1 (centres unmarked) | -6.77
COc1ccccc1CNC(=O)C1CC2Cn3c(nc4cc(C)c(C)cc43)C2N1C (centres unmarked) | -27
COc1ccc(CNC(=O)CSc2n[nH]c(N)n2)cc1OC | -77.5
O=C(c1ccco1)N1CCN(c2ccc(Cl)cc2)CC1 | -40.7
CCOC(=O)c1sc(=S)n(-c2ccccc2Cl)c1C | -13.8
Cc1ccc2c(c1)N(C(=O)CCC(=O)NCCN1CCOCC1)CCO2 | -5.63
O=C(NC1CC1)C1=C[C@@H](c2ccc(C(F)(F)F)cc2)C[C@@H](OCc2ccc(CO)cc2)O1 | -63.2
Cc1nn(CC(=O)Nc2ccc(S(=O)(=O)N(C)C)cc2)c(C)c1[N+](=O)[O-] | -5.89
Cc1ccnc(NC(=O)CCC(=O)N(CC(=O)NC(C)(C)C)C2CCCC2)c1 | 1
Cc1cc(C)nc(SCCc2ccncc2)n1.Cl | 9.82
CCN1C(=O)/C(=C/c2cnn(CC)c2C)SC1=S | 5.73
CN(C(=O)COC(=O)c1ccc2c(c1)OCO2)C1CCS(=O)(=O)C1 (centres unmarked) | 9.31
c1ccc(NC2=NCCN2CCCC2CCCC2)cc1 | -53.4
CC(C)CSC1=NSC2=NC(=O)/C(=C\c3cccs3)C(=N)N12 | 20.2

Source: article PMC4336329 (PLoS ONE, 2015)
